# Measured values taken from the supplement of paper PMC11417369.
# ± gives the standard deviation of the averaged measurements. Over roughly 25,000 sequences, “ln(normalized median fluorescence intensity)” has its median near 8.9; the highest 2% begin near 10. For the sample, the highest values were picked, then their nearest neighbours and some sequences at random.
# Tested on: PfAP2-LT AP2 domain (GST-tagged)
# Experiment: gcPBM binding intensity (ln(normalized median fluorescence intensity)); higher = stronger DNA binding
# How it was run: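 Alexa488 anti-GST antibody, scanned at 488 nm, detected GST-tagged P. falciparum DNA-binding domains that had been expressed in E. coli and incubated for 1 h on an Agilent 4 × 180k array. The array carried primer-extended double-stranded 36-bp intergenic genomic probes and negative controls. Binding intensity is the highest Masliner-normalised natural-log median intensity across replicate spots of either orientation of each probe.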
row,Sequence,gcPBM binding intensity (ln)
1,ATAAAGCCATACAATACACACATTTTACATGGCTGT [CACACA_site5756],9.26 ± 0.42
2,TCTTTGAATTTTTTAACACACACATGGGTGGATATA [CACACA_site8474],9.04 ± 0.38
3,CTCCATATGAAACACACACACAAATGAAAAAAATAT [CACACA_site3018],9.82 ± 0.4
4,TATCTCATAGTATACACACACACACGCGCACATATA [CACACA_site6917],10.1 ± 0.3
5,TACAAACACCCATATACACACAAAAAAAAAATAAAA [CACACA_site5421],9.24 ± 0.49
6,GCACAAATATATATATATATATATATATATATATAT [GTGCAC_negctrl_site661],10.2 ± 0.12
7,AAAAGAAAAAGAAAAACACACATAAATATAAATATA [CACACA_site1879],8.93 ± 0.64
8,ATTCAAATATTAAAAAGTACAAAAAAAAAACAAAAA [XGTACX_site1174],8.63 ± 0.5
9,TCTTATCCATATATTACACACTATATATAGAAATTA [CACACA_site291],8.66 ± 0.39
10,AATAGAATAATCCTTACACACACACGCGCACGAATA [CACACA_site6365],9.78 ± 0.31
11,AATAAATAAGCACATACACACATACATACATACATA [CACACA_site6075],9.54 ± 0.26
12,GAATTAAAATAATACGTACACACATGTATAATACAT [CACACA_site1004],9.21 ± 0.29
13,GGAGCACCCAGACACACACACACATATATATATATA [CACACA_site336],10.4 ± 0.19
14,AAAAAATATAAAAAAACACACAAAAAAAAAAAAAAA [CACACA_site1382],8.6 ± 0.59
15,ATATTTATATATATCATACACACTAATATGTATATT [CACACA_site3409],8.95 ± 0.42
16,TACATACATACATACACACACACATATAAATACATA [CACACA_site4626],10.1 ± 0.4
17,CAAGAAAATGGACACACACACATATATATATATATA [CACACA_site6010],10.37 ± 0.092
18,CACAAAGACACAAACACACACACACCCACATACATA [CACACA_site452],9.86 ± 0.24
19,AATAAATATATATACACACCCATATATATATATATA [CACACA_site2595],9.73 ± 0.014
20,AAAAAAAGATTATACACACACATATATAAACATACA [CACACA_site4553],9.54 ± 0.3
21,AAGGATATAACATACACACACACACCGATATATATA [CACACA_site6136],10 ± 0.29
22,GGAACGTTCATATTTCCACACACAAAAAATAAATAT [CACACA_site9101],9.31 ± 0.57
23,TATAAATATACAAACACACATACAAACATATATATA [CACACA_site1120],9.24 ± 0.37

row,Sequence,gcPBM binding intensity (ln)
1,AAAAAAAAAAAAAACACACACACAAATACAAATACA [CACACA_site414],9.9 ± 0.36
2,TAAATAAATTTATACACACACACACGGATATAAATA [CACACA_site6532],9.82 ± 0.071
3,GGGTATATATTATTATGTACACATGTATAAAATAAG [XGTACX_site2633],8.8 ± 0.52
4,TAATTATGCCAACACACACACACACCCAACTAAAAA [CACACA_site8823],9.965 ± 0.092
5,GGCATATATATATGCACACATACATATATACATGTG [CACACA_site3859],9.7 ± 0.3
6,TAATATCAAACCTATAGTACATAAGGTATAAAAAAG [XGTACX_site3533],8.86 ± 0.44
7,ATATATATTTATATATGTACATATTTTTGTGTATTT [XGTACX_site1183],9.14 ± 0.44
8,TATACACCCAGACACACACACACACCCAAAAAAAAA [CACACA_site497],10.2 ± 0.3
9,ATTTGGCATAAACACACACACACACCCACCCACATA [CACACA_site8096],10.1 ± 0.37
10,AAAAATGAGAAACACACACACATATATATATATATA [CACACA_site2228],9.94 ± 0.19
11,AACATTATAAGACACACACACACATATATATATATA [CACACA_site8259],10.3 ± 0.3
12,CATACCTATAGACACACACACACACGCACGCACAAA [CACACA_site6374],10 ± 0.18
13,TTTTTTCAATAAATAATCGTATATTGAATAATAATA [CACACA_negctrl_site822],8.07 ± 0.37
14,AAATAAAAAAAAAAAAAAAATAACTTAAATGGGATA [TGCATGCA_negctrl_site595],8.33 ± 0.58
15,AAATTTTCACTTCAAAAACACACGTATTTTTTTCCT [CACACA_site3813],8.8 ± 0.47
16,ATAAAGATAATATATGCACACATATAAATATATAAA [CACACA_site9153],9.09 ± 0.43
17,TATAATCATATACACGCATGTATAAAATTTAATACT [TGCATGCA_site700],8.96 ± 0.35
18,CACAAAAGTAAGCACGCACACACAACCTGAAATAAA [CACACA_site166],9.59 ± 0.44
19,TTTATACATACATTCGTGCACATACGTATAACATAT,9.07 ± 0.37
20,ACATCAAGCGGACACACACACACACCGACAGACACA [CACACA_site4361],10.2 ± 0.33
21,ATAATATTGTGGTATACACACCTTACAAAAAGGTAC [CACACA_site5582],8.96 ± 0.42
22,CAATGTTGTACATACACACACACAAAAAAAAAATAA [CACACA_site2407],9.6 ± 0.45
23,CACGCGCCCGGACACACACACACACCCATATATATA [CACACA_site5251],10.2 ± 0.57

row,Sequence,gcPBM binding intensity (ln)
1,AATAACCACCAACACACACACATATATATATATATA [CACACA_site3540],10.2 ± 0.24
2,AAAAAAAAAAATACTCGTACATAAACCTATACATTT [XGTACX_site6494],8.83 ± 0.45
3,AAAACACGCGGACACACACACACACGCCCACATATA [CACACA_site7105],10.1 ± 0.33
4,AAAAAACAAAAACACACGCACACAAAAAAAAAAAAA [CACACA_site802],9.4 ± 0.33
5,TATAAATAAAGACACACACACATATAAATAAATATA [CACACA_site7155],9.68 ± 0.26
6,AAATATAATAAAATGACACACGCATATATATATATA [CACACA_site8900],9.775 ± 0.064
7,AAAAAAAAAAAAAAAACACACAAACAAATGAATAAA [CACACA_site5769],8.89 ± 0.5
8,AACACAAGAACAGAACGTACACACACATATATATAT [XGTACX_site7347],9.84 ± 0.13
9,CGTGGGAGCAGACACACACACACACGCATATTTATA [CACACA_site6290],9.89 ± 0.45
10,TTCGTCTTTTTTCTCACACACCCTTTTTATTAAAAG [CACACA_site7225],9.05 ± 0.6
11,AACAAAAATGAAAAAACACACATAACATATATAAAT [CACACA_site740],9.27 ± 0.41
12,ATATTTTTATTTAAACGTACATACACGTTGAAAAGA [XGTACX_site4567],8.43 ± 0.4
13,ATATATATATGAATCACACACAAAAAATATAGAGAT [CACACA_site3913],9.51 ± 0.41
14,TATTTTATCATTTGCACACGCACACCGACATAAAAA [CACACA_site4348],9.26 ± 0.28
15,GTAAGAAACGGACACACACACATATATATATATATA [CACACA_site4593],10.39 ± 0.05
16,AAGATATGTACTAATACACACACATATATATATATA [CACACA_site8249],9.86 ± 0.14
17,AAGTAAAAAAATAGCACACACACAAAAACACCCACA [CACACA_site1291],9.92 ± 0.16
18,TTATAAATAAAAAATACACACATATATATATATATA [CACACA_site207],9.64 ± 0.2
19,ATATGTTCTACAAAAAAGATGTCGATTTATTTTCTT [CACACA_negctrl_site1179],8.56 ± 0.49
20,ATAAATAAAATATGCACACAAATATAGGAAACAACA [CACACA_site2561],9.38 ± 0.38
21,ATTCATATGAAACACACACACACACCCATAAAAAAA [CACACA_site3246],10.2 ± 0.2
22,TATATCTATAATATTACACACATATATTTATATTTT [CACACA_site7595],8.95 ± 0.33
23,AAAAAATTCATATATACACACACGCACATATATATA [CACACA_site4226],9.53 ± 0.13

row,Sequence,gcPBM binding intensity (ln)
1,ATACTAAAAAGTATCTGTACTTATTTTAAAAATAAA [XGTACX_site4116],8.19 ± 0.53
2,TTTATATTTAAATGCATGCACTTTCTATTTTTTTTT [GTGCAC_site9959],9.13 ± 0.53
3,CAAAGGGAAATTAACACACACATATATATATATATA [CACACA_site2453],10.3 ± 0.2
4,ATAAAATAAAACAACACACACGAATGTATAAATATA [CACACA_site4643],9.53 ± 0.36
5,AAAAAAAACACGCGCACACACACACCCACAGACACA [CACACA_site5253],10.2 ± 0.14
6,ATAAATATTAAAAGTACACACAGATACACTAATTAT [CACACA_site1808],9.16 ± 0.36
7,TAGATACATACACGCACACACATATATATATATATA [CACACA_site12],10.11 ± 0.035
8,ACCATATAAATAAACACACACACACCGATATATATA [CACACA_site5310],10.09 ± 0.085
9,AATTAGCTCAAAGGTTGTACAAATATATTTTAATGG [XGTACX_site2352],8.66 ± 0.48
10,ATTATGCACGGACACACACACACACCCCTAAAAAAT [CACACA_site5426],10.1 ± 0.32
11,ATATACAATACAAAAACACACACAAAAAAAGAAAAG [CACACA_site8668],9.59 ± 0.4
12,AACACAATAAAAATTAAAAATGTTAAGTAAATATAA [GTGCAC_negctrl_site60],8.68 ± 0.52
13,GATGCACTTTAAAAATGTACTTATACCTTTAATTGT [XGTACX_site6395],8.76 ± 0.41
14,ATAGTATACAGACACACACACACACGGATATAAATA [CACACA_site6914],10.1 ± 0.36
15,GGAAAAAATATATGCACACCCCCCAAAAAAAAAAAA [CACACA_site2222],10.5 ± 0.13
16,TTTTGTTATTAGAGGGTGCTTATAATGAACTCCTAC,8.65 ± 0.49
17,GAAAAGCATAGATGCACACATATATATATATATATA [CACACA_site2169],10.18 ± 0.014
18,ATATAAATAATATAAATACACACTAAAAAAAATATA [CACACA_site542],8.88 ± 0.44
19,TAAGACATGATATATACACACCTTGTTTTAATTTTC [CACACA_site5282],8.86 ± 0.45
20,ACAAACAAAGAAAGAACACACATACACAAGATACCT [CACACA_site7353],9.54 ± 0.26
21,CTGTTTTTGTTTTAAAGTACATTGTTCAATATACAT [XGTACX_site5288],8.82 ± 0.43
22,AATGTAGGTTTATTTACACACAAATATAGATATATA [CACACA_site6825],8.96 ± 0.4
